# Experimental data published in PubChem BioAssay (NCI).
# About 83,000 compounds went through this panel and 20% of them were active in at least one assay; those are over-represented in the sample as a whole.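 Percent growth is the endpoint: 0 to 100 indicates growth inhibition (40 means 60% inhibition), 0 means no net growth, and negative values indicate cell death.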 Values without a mark were called inactive. Activity calls are given as the source filed them. Rule for the calls: active = growth percent below 10; inactive = the rest.
# Tested on: MDA-MB-468 breast
# Test: NCI-60 one-dose screen, 48 h (100 = growth as untreated, 0 = no growth, -100 = all killed)
# Settings: 10 µM unless noted
row,Structure (SMILES),growth
1,COc1ccc2c(c1)C(=O)/C(=C/c1ccc([N+](=O)[O-])s1)O2,-22.9% (active)
2,COc1ccc2nc3ccccc3c(NCc3ccc(F)cc3)c2c1,-23.9% (active)
3,COc1cc(OC)c(/C=C/C(=O)c2c(N)cc(OC)cc2OC)c(OC)c1,-17.1% (active)
4,COC1OCC(OS(=O)(=O)c2ccc(C)cc2)C(OC(=O)c2ccccc2)C1OC(=O)c1ccccc1 (stereo not given),13%
5,COc1ccc(/C=C(\C(=O)NCc2cccnc2)S(=O)(=O)c2ccccc2)cc1OC,1.86% (active)
6,CCN1CCN(c2nc(NNC(=O)c3ccccc3)nc(N3CCN(C(c4ccccc4)c4ccccc4)CC3)n2)CC1,7.71% (active)
7,c1cc(-c2ccc3c(c2)OCO3)n2nccc2n1,95%
8,CCCOC(=O)n1cccc1,106%
9,CCC#CC[C@H]1C/C=C2/C(=O)C=C[C@@H]2C/C=C\CCCC(=O)O1,-3.46% (active)
10,Cn1cc(-c2noc(C(=O)c3cn(C)c4ncccc34)n2)c2ccccc21,-9.42% (active)
11,Cc1ccc(-c2nc(N3CCNCC3)c3oc(-c4ccccc4)nc3n2)cc1,-31.4% (active)
12,O=C1c2c(O)cc(O)cc2OC(c2ccc(O)c(O)c2)C1O (stereo not given),112%
13,O=C(O)c1nn(-c2ccc(Cl)cc2)nc1N1CCCC1,86%
14,COc1cc2cc(Oc3ccc(NC(=O)Nc4ccc(C(F)(F)F)cc4)cc3)c(C)nc2cc1OC,40.1%
15,CNCCCNCCCCNCCCN1C(=O)c2ccc3c4c(ccc(c24)C1=O)C(=O)N(CCCNCc1ccccc1OC)C3=O,28.6%
16,Cc1ccc2nc(NC(=O)CSc3nc(-c4ccccc4)c(C#N)c(=O)n3Cc3ccccc3)sc2c1,102%
17,C=CCNc1nc(O)c(/C=C2\C=Nc3ncccc32)s1,1.02% (active)
18,CCCCCCN(CCCCCC)CCC(O)c1ccc2ccccc2c1 (stereo not given),18.6%
19,Cc1ccc(-c2nc(N3CCN(CC(=O)Nc4ccc(Cl)c(C(F)(F)F)c4)CC3)c3ccccc3n2)cc1,93.9%
20,O=C(CC(=O)Nc1cccc(C(=O)O)c1)Nc1cccc(C(=O)O)c1,108%

row,Structure (SMILES),growth
1,NC(=O)c1c(NC(=O)c2ccc3c(c2)OCO3)sc2c1CCC(=O)C2,-35.3% (active)
2,O=C(Nc1cccc2[nH]c(C(F)(F)F)nc12)c1cc(Cl)ccc1Cl,15.1%
3,Ic1ccccc1I,98.9%
4,O=S(=O)(c1ccccc1)n1cc2c(c1)-c1nc(Nc3ncccn3)sc1CC2,46.3%
5,O=C1c2cc3c(cc2-c2c1c1cc(Cl)c(Cl)cc1c(=O)n2C[C@H](O)CO)OCO3,-54.1% (active)
6,O=C1NC(=O)/C(=C/c2ccc(OCc3cc4ccccc4nc3Cl)cc2)S1,92%
7,Nc1n[nH]c2cccc(C#Cc3cccc(C(=O)Nc4ccc(CN5CCOCC5)c(C(F)(F)F)c4)c3)c12,66%
8,CN(C)Cc1cc(C(C)(C)CC(C)(C)C)ccc1O,100%
9,N#C/C(=C1C=C/C(=N/O)C(Cl)=C/1)c1ccc(Cl)cc1,-8.37% (active)
10,Cc1ccc(NC(=O)NC(=O)CSc2nc3ccccc3nc2C)cc1,19.6%
11,COc1ccc(-c2nc3sc(-c4cc(OC)c(OC)c(OC)c4)nn3c2/C=C2/C(=O)Nc3ccc(F)cc32)cc1,-65.3% (active)
12,Clc1cc2c(nn1)Nc1ccccc1S2,96.9%
13,Nc1cc(Br)cc2c1[nH]c(=O)c1ccccc12,-8.15% (active)
14,Nc1ccccc1NC(=O)CCCCC(=O)Nc1ccc2c(c1)/C(=C/c1ccc[nH]1)C(=O)N2,50.4%
15,CCCCC[C@H](O)C/C=C1/C(=O)C=C[C@@H]1C/C=C\CCCC(=O)OC,64.6%
16,COc1ccc(-n2ncc3c4nc(OC)c(S(=O)(=O)c5ccccc5)cc4ccc32)cc1,51.9%
17,Clc1ccc(-c2cn(-c3ccccc3)c(-c3ccccc3)n2)c(Cl)c1,-61.3% (active)
18,CCCCCCCCC(=O)Nc1ccc(O)cc1,100%
19,COc1cnc2c(c1)C(=O)c1c-2n(CCCN2CCNCC2)c(=O)c2cc(Cl)ccc12,65.8%
20,COc1cc(-c2nc(SCC(C)C)nc(Nc3cccc4ccccc34)c2C#N)cc(OC)c1OC,116%
